The text below walks through data of PubChem BioAssay AID588403 (Broad Institute, 2011).

The source made the active and inactive calls.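 How the source made its calls: active means dose-dependent signal loss with a fitted half-maximal concentration at or below 35 µM; inconclusive means flat fit with 30 to 70% signal loss, or poor fit; inactive means the rest.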

This experiment is described as follows: compounds quenching DiI signal without cells – biochemical, powder samples, plate reader fluorescence, artefact control for SR-BI HDL uptake inhibitor project, dose response (AID 588403). Conditions: cell-free DiI-HDL fluorescence quenching counter-screen, 30 min; series mostly up to 35 µM; activity change, negative = quenching: at the top concentration. For orientation: The purpose of a counterscreen is to sort out artefacts and off-target activity.
For `C[C@@H]1CN([C@H](C)CO)C(=O)c2cc(NC(=O)Cc3cn(C)c4ccccc34)ccc2O[C@H]1CN(C)S(=O)(=O)c1ccc(Cl)cc1`, the result was inactive.
Turning to `COc1ccc(-c2nnn(CC(=O)N(C3CCCCC3)C(C)C(=O)NC3CCCC3)n2)cc1OC` (stereo not given), the “activity change, negative = quenching” value is 2.89% (inactive).
The same measure, in the same setting: next, `CCC(=O)N1CCc2cc(-c3csc(NC(=O)c4ccc(F)c(OC)c4)n3)ccc21`: -0.583% (inactive); `CCC(=O)N1CCc2cc(-c3csc(NC(=O)c4cccc(OC)n4)n3)ccc21`: -1.71% (inactive).
Same read-out and setting: for `COc1cccc(-c2nnn(CC(=O)N(C3CCCCC3)C(C)C(=O)NC3CCCC3)n2)c1` (stereo not given) the value was 0.879% (inactive); for `Cc1ccc(-c2nnn(CC(=O)N(C3CCCCC3)C(C)C(=O)NC3CCCC3)n2)cc1` (stereo not given), 1.65% (inactive).
Take `CCC(=O)N1CCc2cc(-c3cnc(NC(=O)c4ccco4)[nH]3)ccc21`: the “activity change, negative = quenching” value is 0.462% (inactive).
Same read-out and setting: for `CCC(=O)N1CCc2cc(-c3cnc(NC(C)=O)[nH]3)ccc21` the value was -4.51% (inactive); for `CCC(=O)N1CCc2cc(-c3csc(NC(=O)c4cccc(OC(F)(F)F)c4)n3)ccc21`, 3.82% (inactive); for `CC(C(=O)NC1CCCC1)N(C(=O)Cn1nnc(-c2ccc(Cl)cc2)n1)C1CCCCC1` (stereo not given), 3.64% (inactive).
For the compound `CC(C)C(=O)N1CCc2cc(-c3csc(NC(=O)c4ccco4)n3)ccc21`, the “activity change, negative = quenching” value is -3.58% (inactive).
On the same count and under the same terms, for `O=C(Nc1nc(-c2ccc3c(c2)CCN3C(=O)C2CC2)cs1)c1ccco1` the value was -7.46% (inactive); for `CC(C(=O)NC1CCCC1)N(C(=O)Cn1nnc(-c2ccccc2Cl)n1)C1CCCCC1` (stereo not given), -0.377% (inactive).
Consider `CC(C(=O)NC1CCCC1)N(C(=O)Cn1nnc(-c2cccc(F)c2)n1)C1CCCCC1` (stereo not given), for which the “activity change, negative = quenching” value was 1.08% (inactive).
The same measure, in the same setting: for `CCC(=O)N1CCc2cc(-c3coc(NC(=O)c4ccco4)n3)ccc21` the value was -2.4% (inactive); for `CC(C(=O)NC1CCCC1)N(C(=O)Cn1nnc(-c2ccc3c(c2)OCO3)n1)C1CCCCC1` (stereo not given), 5.3% (inactive).
Turning to `COc1ccccc1-c1nnn(CC(=O)N(C2CCCCC2)C(C)C(=O)NC2CCCC2)n1` (stereo not given), the “activity change, negative = quenching” value was -0.761% (inactive).
On the same count and under the same terms, next, `CS(=O)(=O)N1CCc2cc(-c3csc(NC(=O)c4ccco4)n3)ccc21`: -3.49% (inactive).
On to `CCC(=O)N1CCc2cc(-c3csc(NC(=O)c4cc(OC)cc(OC)c4)n3)ccc21`, for which the “activity change, negative = quenching” value was -2.6% (inactive).
The same measure, in the same setting: next, `COC(=O)N1CCc2cc(-c3csc(NC(=O)c4ccco4)n3)ccc21`: -5.84% (inactive).
Same read-out and setting: for `CCC(=O)N1CCc2cc(-c3csc(NC(=O)c4ccco4)n3)ccc21` the value was 0.945% (inactive).
Same read-out and setting: for `O=C(CN(C(=O)Cn1nnc(-c2ccc3c(c2)OCO3)n1)C1CCCCC1)NC1CCCC1` the value was 1.47% (inactive).
In the case of `COc1ccc(-c2cc(CC(=O)N(C3CCCCC3)C(C)C(=O)NC3CCCC3)no2)cc1OC` (stereo not given), the “activity change, negative = quenching” value is 1.88% (inactive).
Same read-out and setting: for `CC(C(=O)NC1CCCC1)N(C(=O)Cn1nnc(-c2ccc(F)cc2)n1)C1CCCCC1` (stereo not given) the value was -2.08% (inactive).
On the same count and under the same terms, for `CCC(=O)N1CCc2cc(-c3coc(N)n3)ccc21` the value was -3.54% (inactive); for `CC(C(=O)NC1CCCC1)N(C(=O)Cn1nnc(-c2ccccc2F)n1)C1CCCCC1` (stereo not given), -4.01% (inactive); for `O=C(Nc1nc(-c2ccc3c(c2)CCN3)cs1)c1ccco1`, -10.5% (inactive).
For `COc1ccc(-c2nnn(CC(=O)N(CC(=O)NC3CCCC3)C3CCCCC3)n2)cc1OC`, the “activity change, negative = quenching” value was -0.763% (inactive).
On the same count and under the same terms, next, `CCC(=O)N1CCc2cc(-c3csc(NC(=O)c4cccc(OC)c4)n3)ccc21`: -4.37% (inactive).
Same read-out and setting: for `CCCCCCC1CCC/C1=N\NC(N)=S` (stereo not given) the value was 2.81% (inactive).
